# Bioassay records as filed in PubChem BioAssay.
# MEX-5 binding: C. elegans MEX-5 TCR-2 RNA binding activity; Q9XUB2; MEX-5/FITC-TCR2 RNA binding, fluorescence polarization; hits give low values; activity score (negative = inhibition of binding), % at 10 µM; hit rate 0.38% among 300,000; AID 1832;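 active means inhibition past about -25% in most replicates, and total fluorescence under double the plate's negative control median, limit read from the data; inconclusive means replicates evenly split on the limit, or fluorescence at least double controls; inactive means too little inhibition in most replicates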;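 further: 0% = DMSO and -100% = 5 µM competing unlabeled TCR2 RNA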
# Target sequence (Q9XUB2 whole entry, looked up): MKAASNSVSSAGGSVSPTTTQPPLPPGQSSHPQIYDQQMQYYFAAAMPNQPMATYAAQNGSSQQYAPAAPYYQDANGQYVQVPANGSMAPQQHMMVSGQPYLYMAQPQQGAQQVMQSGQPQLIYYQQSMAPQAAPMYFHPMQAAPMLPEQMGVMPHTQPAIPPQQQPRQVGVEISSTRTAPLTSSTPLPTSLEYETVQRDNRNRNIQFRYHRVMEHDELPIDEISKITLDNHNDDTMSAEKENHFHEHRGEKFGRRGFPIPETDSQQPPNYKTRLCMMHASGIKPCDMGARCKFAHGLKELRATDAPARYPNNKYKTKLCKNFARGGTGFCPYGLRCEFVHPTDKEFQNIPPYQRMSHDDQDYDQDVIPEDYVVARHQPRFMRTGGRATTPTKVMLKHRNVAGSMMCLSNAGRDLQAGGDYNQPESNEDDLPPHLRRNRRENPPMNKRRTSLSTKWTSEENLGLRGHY
# VLA-4 inh: inhibition in a human VLA-4 binding assay; AID 2557; P13612; inhibition, % (about 7 µM as worked out from the volumes in the protocol); VLA-4 expressing cells, ligand binding flow cytometry; hit rate 0.2% among 330,000; in the data active means inhibition above about 50%
# Granule exo inh: blocks lytic granule exocytosis. inhibition, % at 10 µM. AID 651702. TALL-104 LAMP-1 surface exposure, flow cytometry; cells stimulated with thapsigargin and PMA. hit rate 0.66% among 360,000;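 active means inhibition above about 55%, limit read from the data; inconclusive means no clear call, values can overlap the other calls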
# V-ATPase pH: alters yeast V-ATPase proton transport; S. cerevisiae, pHLuorin cytosolic pH fluorescence; response, % at 10 µM; hit rate 0.37% among 350,000; AID 504577; in the data active means response mostly above about 7.3%, no sharp cut-off; inactive means mostly below about 5.4%; further: actives read high
# HTR2A ag: mouse HTR2A agonism via beta-arrestin recruitment; P35363; CHO-K1 mHTR2A beta-arrestin complementation, luminescence; percent of 30 µM serotonin response; activation, % at 7.6 µM; hit rate 0.66% among 360,000; AID 624169;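 active means activation above a run cutoff, the mean activation of all tested compounds plus 3 SD, cut at about 14% in these data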;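 further: 0% = plate median of compound wells and 100% = 30 µM serotonin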
# GASC-1 inh: inhibitors of human GASC-1 (JMJD2C) demethylase; AID 2099; hit rate 0.069% among 330,000; inhibition, % at 2.35 µM; GST-JMJD2C(1-420) H3K9me3 demethylation, DELFIA europium; Q9H3R0;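 active means more than half of a compound's replicate wells show inhibition beyond 50%, single wells judged on their own value; inconclusive means some, but no more than half, of replicates pass 50% inhibition; inactive means no replicate passes 50% inhibition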;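 further: signal counts dimethyl H3K9 product captured on neutravidin plate; 0% = median of DMSO wells and 100% = 0.3 times that DMSO median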
# MOR ag counter: activates human mu opioid receptor in HTR2A counterscreen. shares compounds with HTR2A ag. U2OS OPRM1 beta-arrestin PathHunter, luminescence; DMSO 0%, DAMGO 9.3 µM 100%. activation, % at 9.3 µM. hit rate 5.3% among 2,300. AID 624380;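 active means mean activation above the mean of DMSO-only wells plus 3 SD, cut at about 0.5% in these data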
# HTR2A ag conf: mouse HTR2A agonism confirmed; shares compounds with HTR2A ag; CHO-K1 PathHunter beta-arrestin recruitment, luminescence; DMSO 0%, 30 µM serotonin 100%; activation, % at 7.6 µM; hit rate 19% among 2,300;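 active means mean activation across triplicates above the hit threshold derived in the original primary screen, cut at about 15% in these data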
# Starred values were filed as active, the others as inactive; i = inactive; ? = inconclusive; / = no result given. An excerpt weighted towards active compounds, which were near 2.2% of everything screened.
SMILES,MEX-5 binding,VLA-4 inh,Granule exo inh,V-ATPase pH,HTR2A ag,GASC-1 inh,MOR ag counter,HTR2A ag conf
CC(=O)NCCC(=O)N(Cc1ccccc1)c1nc2c(C)cccc2s1,1.6,10.1,-4.2,1.5,-4.0,14.9,/,/
CC(C)c1ccc(CC(=O)N2CCC2(C)C(=O)NS(=O)(=O)c2ccc(Cl)s2)cc1 (stereo not given),/,/,9.2,/,2.4,/,/,/
CCCC1=NN2C(=N)/C(=C\c3ccc(OCCOc4ccc(NC(C)=O)cc4)c(OC)c3)C(=O)N=C2S1,-5.2,3.0,7.7,1.3,12.7,-0.6,/,/
COc1cc(NC(=O)[C@@H]2CCCN(S(=O)(=O)c3cccc4cccnc34)C2)cc(OC)c1OC,/,1.2,3.3,-9.3,13.1,0.6,/,/
O=C1CC(C(=O)N2CCCc3ccccc32)CN1c1ccc(Cl)cc1 (stereo not given),-5.0,3.5,5.4,0.5,-7.4,-5.7,/,/
COc1cc(/C=C/C(=O)OCC(=O)N2CCCC2)ccc1OCC#N,/,0.3,4.3,5.1,-1.9,-1.1,/,/
Cc1ccc[n+](/C(=C\C(=C=[N-])C#N)C(=O)c2ccc(Cl)cc2)c1,-0.7,-2.1,-0.8,0.6,16.8*,-15.1,-0.5,-1.5
C=C(C)CSc1nc2ncccc2[nH]1,1.3,38.4,15.5,-7.7,22.2*,0.4,-0.6,-2.6
CCCCNC(=O)C1c2ccccc2OCC(=O)N1CC(F)(F)F (stereo not given),/,/,6.0,/,8.4,/,/,/
CCN(CC)CCN(Cc1cc2cc3c(cc2[nH]c1=O)OCCO3)C(=S)NCC(C)C,-2.5,-2.3,1.5,0.5,22.0*,-5.4,-0.7,7.9
CCOc1ccc(CCNC(=O)CS(=O)Cc2nc(-c3ccc(C)cc3)oc2C)cc1 (stereo not given),2.0,-6.2,2.5,1.0,-5.4,3.8,/,/
COc1ccc(Cl)cc1C(=O)NC1CC(C)(C)NC(C)(C)C1,/,/,11.7,3.5,-8.2,/,/,/
CCn1c(=O)cc(SCC(=O)NCCCN2CCN(c3ccccc3F)CC2)c2ccccc21,0.3,4.6,5.4,3.1,28.2*,3.3,0.0,77.7*
Cc1ccc2[nH]c(-c3ccccc3)c(CN3CCCC3)c(=O)c2c1,-1.6,-1.5,-0.4,2.9,20.4*,-6.1,0.2,11.4
O=C(O)c1ccccc1Nc1ccnc(C(F)(F)F)c1,2.2,8.3,-11.5,-2.3,19.3*,-7.9,-0.6,-0.7
CC(C)(CCc1ccccn1)C(=O)C(CCc1ccccn1)CCc1ccccn1,/,/,-12.6,0.6,14.5*,/,-0.7,33.4*
COCC(=O)Nc1c(C(=O)Nc2ccccc2OC)oc2ccccc12,0.6,18.4,-0.5,0.2,14.6*,-20.5,0.1,-5.9
COc1ccc(-c2c(C#Cc3ccsc3)c3cc(-c4ccc(OC)c(F)c4)ccc3n2C)cc1,/,22.0,6.4,-4.5,5.2,-2.1,/,/
CN(C)S(=O)(=O)c1ccc(N2CCCC2)c(C(=O)NNC(=O)c2ccc(Br)cc2)c1,-1.7,0.8,-4.3,-7.7,-9.4,0.7,/,/
OCC[C@H]1C[C@@H](O)[C@H](O)[C@@]2(Cc3ccccc3CO2)O1,/,2.0,3.0,0.2,14.8*,9.5,-0.5,-0.4
CCOc1ccc2oc(-c3ccccc3)c(C(=O)N(C)C)c2c1,1.0,-7.2,-0.5,-1.4,-4.2,4.9,/,/
CCN(C(=O)CSc1ccc2ccccc2c1)C1CCS(=O)(=O)C1 (stereo not given),-0.4,24.8,1.9,1.7,16.1*,-10.6,-0.6,0.2
O=C1Nc2ccc(Br)cc2/C1=C/C(=O)c1ccc2c(c1)OCO2,-2.4,1.3,40.2,0.8,3.3,-12.2,/,/
O=C(CNC(=O)c1ccc(Br)o1)NNC(=O)c1ccccc1O,-7.0,-9.9,-6.9,-0.1,16.6*,0.3,-0.6,-3.8
Cc1ccc(NC(=O)COC(=O)CN2C(=O)NC(C)(C)C2=O)cc1S(=O)(=O)N1CCOCC1,0.1,6.2,-2.9,-0.5,23.9*,-10.1,0.0,-4.2
SMILES,MEX-5 binding,VLA-4 inh,Granule exo inh,V-ATPase pH,HTR2A ag,GASC-1 inh,MOR ag counter,HTR2A ag conf
COC(=O)C(C)n1nnc2sc(-c3ccccc3)cc2c1=O (stereo not given),0.4,-26.7,-5.9,-0.9,15.6*,-7.0,-0.4,0.0
CCN(CC(=O)Nc1ccc(OC)cc1)C(=O)C1CC(=O)N(Cc2ccccc2)C1 (stereo not given),/,/,0.9,/,16.2*,/,-0.4,-5.7
COc1ccc(CCNC(=O)c2c(Cl)ccc(Cl)c2OC)cc1OC,-2.1,20.1,2.7,0.5,31.1*,-1.1,-0.6,-5.3
COc1ccc(CCNC(=O)C2CCC(=O)N2CCc2ccccc2)cc1OC (stereo not given),3.3,/,-1.8,2.5,-2.9,-12.3,/,/
CCCCN1C(=O)CC(C(=O)O)C1c1ccc(OC)cc1 (stereo not given),4.1,0.9,-2.4,6.5,6.0,-9.5,/,/
CCc1nc2c(OCC(=O)c3ccc(F)cc3)cccn2c1N(C)C(=O)C(C)C,/,/,3.2,/,24.3*,/,-0.5,-4.6
CC(C)c1ccc(CN(C(=O)c2cccs2)C2CCS(=O)(=O)C2)cc1 (stereo not given),-0.1,5.4,12.9,-0.7,14.6*,3.0,-0.5,-4.4
COCCN(C(=O)COC(=O)C(C)(C)Oc1ccc(Cl)cc1)c1c(N)n(Cc2ccccc2)c(=O)[nH]c1=O,/,/,7.5,9.7,2.3,/,/,/
CCOC(=O)C1(Cc2cccc(OC)c2)CCN(Cc2cc(OC)ccc2OC)CC1,2.1,-0.8,1.7,-0.4,-2.1,-4.6,/,/
COc1ccc(Cl)cc1NC(=O)C(=O)N/N=C/c1cc(C)n(-c2ccc(C)cc2)c1C,-5.5,9.8,1.7,-1.8,17.6*,-3.1,-0.6,-4.0
O=S(=O)(c1cccc2cccnc12)N1CCOCC1,-1.8,8.8,-2.0,1.0,21.2*,5.4,-0.7,-1.7
C=CCn1c(N)c(C(=O)Nc2cccc(C)c2)c2nc3ccccc3nc21,0.8,-15.9,5.8,-4.8,19.7*,2.0,-0.5,0.8
CCC1=C(OC(=O)N(CC)CC)N2C(=O)OC(=NCCOC)[C@]2(Cc2ccccc2)[C@H]2C1=CC[C@H]1C(=O)N(CC)C(=O)[C@H]12,-1.9,28.8,16.2,-0.1,1.5,-1.4,/,/
Cc1ccc(S(=O)(=O)CC(CN2CCCCC2)N2CCCCC2)cc1 (stereo not given),2.8,/,-7.0,-2.9,3.2,-3.2,/,/
Cc1ccccc1-n1ncc2c1CC(C)(C)CC2NC(=O)C1=CC(=O)CC(C)(C)O1 (stereo not given),1.2,6.2,-1.2,-2.2,32.2*,-6.5,-0.8,-3.1
COc1ccc(C(=O)OC(C)C(=O)Nc2cc(C(F)(F)F)ccc2Cl)c(OC)c1OC (stereo not given),-0.6,12.3,4.8,-1.8,-0.4,-22.6,/,/
Cc1cc(C)n(CCN(C)Cc2nc(Cc3ccccc3F)no2)n1,0.3,9.6,8.0,-0.6,38.1*,16.4,-0.7,-1.8
